# Lassa entry inh = qHTS for Inhibitors of binding or entry into cells for Lassa Virus | Lassa virus pseudotype entry inhibition, cell reporter | 300,000 compounds, 1.2% hits | AID 540256, 2011 | Potency, µM (highest dose often 37.9 µM), hits mostly inhibitors; calls by dose curve; tested in HEK293 cells; note: nearly all actives have a fitted effect of over 50% in size
# AMA1 RON2 block = qHTS for Inhibitors of AMA1-RON; Towards Development of Antimalarial Drug Lead: Primary Screen; Plasmodium falciparum AMA1 (3D7) - RON2 peptide interaction; AlphaScreen AMA1-biotinylated RON2 peptide binding; Potency, µM (highest dose often 58.2 µM), usual class: inhibitors; 360,000 compounds, 0.2% hits; note: nearly all actives have a fitted effect of over 45% in size
#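 AMA1 (3D7) with his tag at 25 nM final met compounds first, then biotinylated RON2 peptide at 25 nM; detection used donor plus acceptor beads, 10 µg/mL apiece, read by AlphaScreen after 30 min at room temperature.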
# MARV entry inh = qHTS for inhibitors of binding or entry into cells for Marburg Virus | Marburg virus pseudotyped entry inhibition, cell reporter | Potency, µM (top dose mostly 37.8 µM), hits mostly inhibitors | 300,000 compounds, 1.8% hits; calls by dose curve; tested in HEK293 cells
# AmpC inh no detg = qHTS Inhibitors of AmpC Beta-Lactamase (assay without detergent) | P00811 | AmpC nitrocefin hydrolysis, absorbance 480 nm, 0.0001% Triton | Potency, µM (doses to about 57.1 µM), most hits filed as inhibitors | 330,000 compounds, 0.52% hits | AID 485341, 2010; note: nearly all actives have a fitted effect of over 20% in size
# Target sequence (P00811 whole entry, looked up): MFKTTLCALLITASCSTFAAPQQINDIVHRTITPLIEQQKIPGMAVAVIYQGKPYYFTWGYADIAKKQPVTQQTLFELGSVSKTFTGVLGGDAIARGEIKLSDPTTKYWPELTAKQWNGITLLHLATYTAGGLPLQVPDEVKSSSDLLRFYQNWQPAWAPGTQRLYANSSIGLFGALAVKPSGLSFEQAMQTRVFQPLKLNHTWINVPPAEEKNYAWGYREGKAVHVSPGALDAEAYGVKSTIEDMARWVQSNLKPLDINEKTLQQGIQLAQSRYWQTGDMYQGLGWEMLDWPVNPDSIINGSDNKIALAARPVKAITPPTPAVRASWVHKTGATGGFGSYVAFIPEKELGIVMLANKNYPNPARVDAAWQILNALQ
#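 20 mM phosphate pH 7.0 + 0.01% (detergent screen) or 0.0001% Triton X-100; 5.3 nM AmpC reagent; cpd preinc 15 min RT; nitrocefin (800 uM stock) to start; A480 q20 s × 4 min; Activity was normalised to no-enzyme and no-compound control wells.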
# AmpC inh detg = qHTS Inhibitors of AmpC Beta-Lactamase (assay with detergent); AmpC hydrolysis of nitrocefin, absorbance 480 nm, 0.01% Triton; P00811; Potency, µM (doses to about 114 µM), actives largely listed as inhibitors; 370,000 compounds, 0.041% hits; note: nearly all actives have a fitted effect of over 25% in size
#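 AmpC (5.3 nM in the dispensed reagent) in 20 mM phosphate pH 7.0 with 0.01% (detergent screen) or 0.0001% Triton X-100 was preincubated with compounds for 15 min at room temperature. Nitrocefin was then added from an 800 uM solution, and hydrolysis was followed at 480 nm.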
# A number is an active result; . = inactive; ? = inconclusive; / = no result shown; ! = not active in a repeat. Sampled rows, rich in hits. Any-hit rate of the full collection: about 2.3%. Unless noted, calls come from the whole dose curve; as a rule, active = well fitted curve in the direction sought with a large enough effect; inconclusive = small, poorly fitted or top-dose-only effect, or another doubt; inactive = no such curve, though single readings can be large; an effect the other way counts as inactive or inconclusive.
SMILES,Lassa entry inh,AMA1 RON2 block,MARV entry inh,AmpC inh no detg,AmpC inh detg
CC1=C[C@@H](COCc2ccccc2)O[C@@]2(C1)C(=O)N(Cc1ccc(Br)cc1)c1ccccc12,?,/,.,/,/
COc1ccc(-c2csc(Nc3ccc(S(N)(=O)=O)cc3)n2)cc1OC,.,.,?,16µM,.
O=C(Nc1cccc(S(=O)(=O)NCc2ccco2)c1)c1cc(-c2ccc(F)cc2)nc2ccccc12,?,.,?,.,.
OC1(c2ccc(Cl)cc2)CCN(Cc2c[nH]c3ccccc23)CC1,?,.,2.8µM,/,/
COc1ccc(-c2nc3ccccc3[nH]2)cc1,?,.,7.3µM,.,.
O=C1/C(=N\S(=O)(=O)c2cccs2)C([n+]2ccc(CCCc3ccccc3)cc2)=C([O-])c2ccccc21,.,.,.,.,.
COc1ccc(-n2nc3c(N4CCCC(C(=O)NCc5ccccc5C)C4)nnc(C)c3c2C)cc1 (configuration not stated),6.3µM,/,/,.,.
Cc1ccc(C)c(NS(=O)(=O)c2ccc3c(c2)Cc2cc(S(=O)(=O)Nc4cc(C)ccc4C)ccc2-3)c1,.,.,?,7.9µM,.
CCOC(=O)c1sc(NC(=O)Cn2nnc3sc4c(c3c2=O)CCC(C(C)(C)C)C4)nc1C (configuration not stated),.,.,.,3.55µM,.
CCC(C)(C)n1nnnc1C(c1cc2cc(C)ccc2[nH]c1=O)N1CCCc2ccccc21 (configuration not stated),.,.,.,.,.
Cc1cccc(OCC(O)Cn2c(=N)n(CCN3CCCCC3)c3ccccc32)c1 (configuration not stated),?,.,0.52µM,.,.
COc1ccc(-c2ccc(C(=O)NCc3ccc(N(C)C)cc3)c3occc23)c(C)c1,/,8.9µM,/,/,/
COC(=O)/C(C#N)=C1\SC=C(C)N1c1ccccc1,/,/,.,/,/
CCOc1ccccc1CNC(=O)c1ccc(Cn2c(SCc3ccccc3)nc3cccnc32)cc1,/,/,.,/,.
COc1ccc(C(=O)NCc2ccc3c(c2)CCN3C(=O)c2ccc(C)cc2)cc1,.,/,/,/,.
Cc1ccc(Sc2ccc(N3CCC(C(=O)Nc4ccc(Cl)cc4)CC3)nn2)cc1,?,/,.,/,.
Cc1ccc(S(=O)(=O)N(C)c2ccc(OCC(=O)Nc3nnc(C4CC4)s3)cc2)cc1,.,.,?,14.1µM,.
CCSc1nc2ccccc2n1C(=O)/C=C\c1ccc(OC)c(OC)c1,?,.,12.6µM,.,.
CCCNC(=O)Cn1nc(-c2ccc(C)c(C)c2)c2cnc3ccc(OC)cc3c21,.,/,/,/,.
O=C(O)c1ccc2c(c1)C(=O)N([C@H](Cc1ccc(O)cc1)C(=O)O)C2=O,/,/,/,.,?
CN1CCN(c2ccccc2NC(=O)c2ccc(-c3cccc(Cl)c3)o2)CC1,.,?,12.6µM,.,.
Cc1ccc(C)c(NS(=O)(=O)c2ccc3oc(=O)ccc3c2)c1,/,.,/,.,.
CCn1c(SCC(=O)NCc2ccccc2)nc2c(c1=O)SC(C)C2 (configuration not stated),/,.,/,1.6µM,.
COc1ccccc1NC(=O)c1oc2ccccc2c1NC(=O)c1cccc(OC)c1OC,.,/,.,/,.
Cc1nc(S(=O)(=O)c2ccc(Cl)cc2)c(NCc2ccccc2)o1,.,.,?,.,56µM
SMILES,Lassa entry inh,AMA1 RON2 block,MARV entry inh,AmpC inh no detg,AmpC inh detg
O=C(NCCc1ccc(Cl)cc1)Nc1ccc(Cl)cc1,/,.,/,?,.
Cc1ccc(CN(C(=O)COc2cccc([N+](=O)[O-])c2)c2ccccn2)o1,?,/,2.82µM,/,.
COc1cc([C@H]2C[C@H](C(F)(F)F)n3ncc(C(=O)O)c3N2)cc(OC)c1OC,/,/,.,/,/
Cc1cc(C(=O)NNC(=O)c2c(-c3c(Cl)cccc3Cl)noc2C)no1,.,.,.,.,.
COc1ccc(C(=O)/C=C/Nc2ccc([N+](=O)[O-])cc2C)c(OC)c1,.,.,.,1.26µM,.
COc1ccccc1N(CC(=O)N/N=C/c1c(O)ccc2ccccc12)S(C)(=O)=O,9.2µM,.,?,.,.
CCOC(=O)Cc1ccc(NC(=O)c2ccc(C(C)(C)C)cc2)cc1,12.6µM,.,12.6µM,.,.
CN(C)c1ccc(C=c2c3cc(O)ccc3n3c2cc(-c2ccccc2)[n+]3C)cc1,?,14.1µM,?,/,/
O=S(=O)(c1ccccc1)N1N=C(c2ccc(O)cc2)CC1c1ccco1 (configuration not stated),/,.,/,14µM,.
Cn1c(=O)c2c(nc(N3CCNCC3)n2Cc2ccccc2Cl)n(C)c1=O,.,.,.,.,.
CC1CC(C)(O)CC(C(O)CC2CC(=O)NC(=O)C2)C1=O (configuration not stated),0.398µM,.,0.1µM,/,/
O=C(C1CCCCC1)N1C[C@H](O)[C@H](n2cc(-c3ccc(F)cc3)nn2)C[C@@H]1c1ccc(Cl)cc1,/,/,7.91µM,/,/
OCC1OC(n2cnc3c(NCc4ccccc4O)ncnc32)C(O)C1O (configuration not stated),2.24µM,.,?,/,/
COc1ccc(N2CCN(c3nc4c(c(=O)n(C)c(=O)n4C)n3Cc3ccccc3)CC2)cc1,8.91µM,.,10µM,.,?
CCOC(=O)c1c(-n2c(C)cc(C=O)c2C)sc2c1CCCC2,9.2µM,.,12µM,.,.
O=S(=O)(Nc1cc2nc3ccccc3nc2n1Cc1ccccc1)c1ccc(Cl)cc1,7.31µM!,.,?,.,?
COc1cccc(CNC(=O)CCn2nc(C)c3c(C)n(-c4ccccc4)nc3c2=O)c1,.,/,/,/,.
Cc1nc(Nc2ccc(Cl)cc2)cc(-c2ccccc2)n1,?,/,.,/,.
CCOc1ccc2c(c1)C(C)=CC(C)(C)N2S(=O)(=O)c1ccc(NC(C)=O)cc1,/,.,/,.,.
CC(=O)N1CCN(c2ccc(Nc3ncnc4c3oc3ccccc34)cc2)CC1,?,.,?,.,.
COc1ccc2c(c1)NC(c1ccc(OCC(C)C)cc1)=NC(c1ccncc1)=N2,.,/,.,/,.
CC(C)Oc1ccc(CNS(=O)(=O)c2ccc3c(c2)C(C)(C)C(=O)N3C)cc1,.,/,/,/,.
CC(=O)Nc1nnc(-c2ccc(Cl)s2)o1,/,.,/,1.6µM,.
CC(C)c1ccc(NC(=O)CN2C=NS(=O)(=O)c3ccccc32)cc1,.,/,/,/,.
COc1ccccc1N1CCN(Cc2cc(COC(C)C)c3cccnc3c2O)CC1,?,/,3.98µM,/,.
SMILES,Lassa entry inh,AMA1 RON2 block,MARV entry inh,AmpC inh no detg,AmpC inh detg
COCC(C)n1c(SCC(=O)Nc2cc(C)on2)nc2ccccc2c1=O (configuration not stated),.,.,.,.,.
CCOc1ccc(S(=O)(=O)n2cnc3cc(C)c(C)cc32)cc1,?,.,21µM,.,.
O=c1[nH]c2ccc(Cl)cc2c(-c2ccccc2)c1N1CCOCC1,/,.,/,.,?
Cc1[nH]c2ccccc2c1C(=O)CSc1nc2ccccc2c(=O)n1CCCN1CCOCC1,.,.,11.2µM,.,?
COC(=O)CN1C(=O)CSc2ccc(S(=O)(=O)Nc3ccc(C)c(Cl)c3)cc21,.,/,/,/,.
COC(=O)CC=C[C@H](C)[C@@H](NC(=O)C(F)(F)F)c1ccccc1Br,/,/,.,/,/
